Reference: PubChem BioAssay (NCATS)
Records with an inconclusive call do not appear. The source made the active and inactive calls. Calls come from the whole dose curve; as a rule, active = well fitted inhibition curve with a large enough effect; inconclusive = small, poorly fitted or top-dose-only effect; inactive = flat fitted curve, though single readings scatter.

Target: Lysine-specific demethylase 5B (Homo sapiens) (UniProt Q9UGL1)
Assay: Optimization screen for KDM5B Histone Demethylases FDH coupled qHTS against the LOPAC library (AID 1347166); note: 0% is about no effect
Conditions: KDM5B demethylation, FDH-coupled NADH fluorescence (FDH is formaldehyde dehydrogenase); series mostly up to 57.5 µM; activity, negative = inhibition: at the top concentration
Outline: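 KDM5BDeltaAP (200nM final) preincubated 10 min with compound, then 12.5uM H3K4Me3, 25uM a-ketoglutarate, ascorbate, Fe(II), NAD+ and FDH added; 50mM HEPES pH 7.5, 0.01% Tween-20. NADH fluorescence (340/450 nm) change over 30 min, room temperature.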

Chain of Lysine-specific demethylase 5B (Homo sapiens) (Q9UGL1 whole entry, looked up): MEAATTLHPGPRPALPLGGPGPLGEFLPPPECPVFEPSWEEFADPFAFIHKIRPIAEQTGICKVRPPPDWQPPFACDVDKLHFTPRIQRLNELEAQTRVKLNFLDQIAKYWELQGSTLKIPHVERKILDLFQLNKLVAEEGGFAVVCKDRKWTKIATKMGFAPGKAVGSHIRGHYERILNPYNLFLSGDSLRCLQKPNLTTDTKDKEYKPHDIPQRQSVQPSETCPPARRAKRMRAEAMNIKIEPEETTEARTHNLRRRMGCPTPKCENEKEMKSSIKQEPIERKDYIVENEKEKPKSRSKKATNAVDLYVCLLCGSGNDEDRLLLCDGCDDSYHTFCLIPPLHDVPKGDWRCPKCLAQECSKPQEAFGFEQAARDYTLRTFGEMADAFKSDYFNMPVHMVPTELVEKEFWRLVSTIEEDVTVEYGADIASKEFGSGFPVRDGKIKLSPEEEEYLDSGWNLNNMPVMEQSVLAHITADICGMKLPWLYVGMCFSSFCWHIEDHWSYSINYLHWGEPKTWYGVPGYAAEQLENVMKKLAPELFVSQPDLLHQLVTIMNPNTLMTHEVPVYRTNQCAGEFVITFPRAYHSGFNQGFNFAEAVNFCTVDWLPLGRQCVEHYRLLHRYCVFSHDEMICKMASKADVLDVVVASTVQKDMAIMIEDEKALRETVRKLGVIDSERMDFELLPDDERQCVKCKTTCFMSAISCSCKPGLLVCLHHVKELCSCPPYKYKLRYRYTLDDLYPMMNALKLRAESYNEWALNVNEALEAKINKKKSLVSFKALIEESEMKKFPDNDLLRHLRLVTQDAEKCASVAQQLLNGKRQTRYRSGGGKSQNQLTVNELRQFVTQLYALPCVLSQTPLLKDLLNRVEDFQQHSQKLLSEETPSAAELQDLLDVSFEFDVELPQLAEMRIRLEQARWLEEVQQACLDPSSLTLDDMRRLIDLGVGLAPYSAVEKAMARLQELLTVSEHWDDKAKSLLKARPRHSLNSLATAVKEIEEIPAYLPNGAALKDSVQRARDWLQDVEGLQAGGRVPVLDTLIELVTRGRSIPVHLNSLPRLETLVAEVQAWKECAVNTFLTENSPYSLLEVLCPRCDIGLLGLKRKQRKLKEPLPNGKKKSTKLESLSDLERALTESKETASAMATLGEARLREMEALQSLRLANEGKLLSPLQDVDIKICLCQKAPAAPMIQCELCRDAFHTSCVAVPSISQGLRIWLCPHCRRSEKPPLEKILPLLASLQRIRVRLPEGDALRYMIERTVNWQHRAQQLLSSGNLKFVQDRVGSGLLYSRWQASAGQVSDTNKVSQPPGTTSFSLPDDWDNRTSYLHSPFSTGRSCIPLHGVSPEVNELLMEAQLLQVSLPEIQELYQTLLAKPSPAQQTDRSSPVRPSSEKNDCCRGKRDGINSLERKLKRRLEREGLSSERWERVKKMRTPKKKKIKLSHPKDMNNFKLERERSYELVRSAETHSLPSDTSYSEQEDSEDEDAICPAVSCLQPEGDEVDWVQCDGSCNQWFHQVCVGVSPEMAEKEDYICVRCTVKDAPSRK

Structure (SMILES) | activity, negative = inhibition
C[C@H](N)Cc1cccc(C(F)(F)F)c1 | -3.33% (inactive)
COc1ccc2c(c1)c(CCN1CCOCC1)c(C)n2C(=O)c1cccc(Cl)c1Cl | -11% (inactive)
CC12NC(Cc3ccccc31)c1ccccc12 (stereo unspecified) | -3.5% (inactive)
CC(C)NP(=O)(NC(C)C)OP(=O)(NC(C)C)NC(C)C | -4.02% (inactive)
C=CCN1CC[C@]23c4c5ccc(O)c4O[C@@H]2/C(=N/N=C2\CC[C@@]4(O)C6Cc7ccc(O)c8c7[C@@]4(CCN6CC=C)[C@@H]2O8)CC[C@@]3(O)C1C5 | -20.9% (inactive)
CCCn1c(=O)c2[nH]c(C3CCCC3)nc2n(CCCOC(=O)c2ccc(S(=O)(=O)F)cc2)c1=O | -7.05% (inactive)
CCCCCCC(C)(C)c1ccc([C@@H]2C[C@H](O)CC[C@H]2CCCO)c(O)c1 | -13.4% (inactive)
CCN1C[C@@]2(COC)C3[C@@H](OC)C4[C@@H]1C3([C@@H]1C[C@]3(O)[C@H](OC(=O)c5ccccc5)[C@@H]1[C@]4(OC(C)=O)[C@@H](O)[C@@H]3OC)[C@H](OC)C[C@H]2O | -11.3% (inactive)
CC(=O)NBr | -2.75% (inactive)
NC(=O)COc1c(F)cc(SCCNS(=O)(=O)c2ccccc2)cc1F | 1.41% (inactive)
CCOC(=O)c1ncn2c1[C@@H]1CCCN1C(=O)c1cc(OC)ccc1-2 | -4.6% (inactive)
